Bioassay records from PubChem BioAssay.
Sampled rows, rich in hits. Any-hit rate of the full collection: about 10%.
NIH3T3 tox: Cytotoxic Profiling in NIH 3T3 Cell Line of Diverse Libraries Using Quantitative High-Throughput Screening. Potency, µM (top dose mostly 96.7 µM), most hits filed as inhibitors. hit rate 4.3% among 94,000. NIH 3T3 viability, CellTiter-Glo ATP luminescence, 48-72 h; further: nearly all actives have a fitted effect of over 55% in size
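ATP-dependent luminescence (CellTiter-Glo) served as the viability signal for NIH 3T3 cells treated with compound for 48 or 72 hr at 37 °C.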
HEK cytotox: Cytotoxic Profiling in HEK 293 Cell Line of Diverse Libraries Using Quantitative High-Throughput Screening; Potency, µM (doses to about 115 µM), actives largely listed as inhibitors; hit rate 6.6% among 94,000; HEK 293 viability, ATP luminescence (CellTiter-Glo), 48-72 h; further: nearly all actives have a fitted effect of over 60% in size
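Pintool-delivered compounds were incubated with HEK 293 cells (250 cells/well) at 37 degree Celsius for 48 or 72 hr. ATP-dependent luminescence (CellTiter-Glo) then reported remaining viable cells.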
Luciferase inh: Firefly luciferase inhibition profiling of diverse chemical library using quantitative high-throughput screening. hit rate 2.5% among 76,000. Luciferin 4-monooxygenase (Photinus pyralis), P08659. Potency, µM (highest dose often 115 µM), actives largely listed as inhibitors. purified P. pyralis luciferase, luminescence, biochemical; further: nearly all actives have a fitted effect of over 65% in size
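FLuc 10nM, D-luciferin 10uM, ATP 10uM, Mg acetate 10mM, Tris acetate pH 7.5, Tween/BSA; cpd qHTS; enzyme added last; CCD luminescence.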
GPT2 inh: Primary qHTS assay for inhibitors of Glutamate pyruvate transaminase 2 (GPT2); Alanine aminotransferase 2 (Homo sapiens), Q8TD30; Recombinant GPT2, coupled pyruvate oxidase/HRP Amplex Red fluorescence; Potency, µM (series often up to 57.7 µM), hits mostly inhibitors; hit rate 0.25% among 100,000; AID 1671188, 2021; further: nearly all actives have a fitted effect of over 60% in size
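Fluorescence of coupled pyruvate oxidase/HRP/Amplex Red system (50uM Amplex, 30 min, dark) reports pyruvate formed by GPT2. Enzyme reaction: 10ng/uL GPT2, 2mM L-alanine, 250uM a-KG, 30 min room temperature, pH 7.5; 50uM AOA control.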
NPR1 antag: Natriuretic polypeptide receptor (hNpr1) antagonism - Primary qHTS. hit rate 1.6% among 76,000. HEK293 hNpr1 GloSensor cGMP, ANP-stimulated luminescence. Potency, µM (top dose mostly 46.3 µM), usual class: inhibitors; calls by dose curve; further: nearly all actives have a fitted effect of over 60% in size
Target sequence (P16066 whole entry, looked up): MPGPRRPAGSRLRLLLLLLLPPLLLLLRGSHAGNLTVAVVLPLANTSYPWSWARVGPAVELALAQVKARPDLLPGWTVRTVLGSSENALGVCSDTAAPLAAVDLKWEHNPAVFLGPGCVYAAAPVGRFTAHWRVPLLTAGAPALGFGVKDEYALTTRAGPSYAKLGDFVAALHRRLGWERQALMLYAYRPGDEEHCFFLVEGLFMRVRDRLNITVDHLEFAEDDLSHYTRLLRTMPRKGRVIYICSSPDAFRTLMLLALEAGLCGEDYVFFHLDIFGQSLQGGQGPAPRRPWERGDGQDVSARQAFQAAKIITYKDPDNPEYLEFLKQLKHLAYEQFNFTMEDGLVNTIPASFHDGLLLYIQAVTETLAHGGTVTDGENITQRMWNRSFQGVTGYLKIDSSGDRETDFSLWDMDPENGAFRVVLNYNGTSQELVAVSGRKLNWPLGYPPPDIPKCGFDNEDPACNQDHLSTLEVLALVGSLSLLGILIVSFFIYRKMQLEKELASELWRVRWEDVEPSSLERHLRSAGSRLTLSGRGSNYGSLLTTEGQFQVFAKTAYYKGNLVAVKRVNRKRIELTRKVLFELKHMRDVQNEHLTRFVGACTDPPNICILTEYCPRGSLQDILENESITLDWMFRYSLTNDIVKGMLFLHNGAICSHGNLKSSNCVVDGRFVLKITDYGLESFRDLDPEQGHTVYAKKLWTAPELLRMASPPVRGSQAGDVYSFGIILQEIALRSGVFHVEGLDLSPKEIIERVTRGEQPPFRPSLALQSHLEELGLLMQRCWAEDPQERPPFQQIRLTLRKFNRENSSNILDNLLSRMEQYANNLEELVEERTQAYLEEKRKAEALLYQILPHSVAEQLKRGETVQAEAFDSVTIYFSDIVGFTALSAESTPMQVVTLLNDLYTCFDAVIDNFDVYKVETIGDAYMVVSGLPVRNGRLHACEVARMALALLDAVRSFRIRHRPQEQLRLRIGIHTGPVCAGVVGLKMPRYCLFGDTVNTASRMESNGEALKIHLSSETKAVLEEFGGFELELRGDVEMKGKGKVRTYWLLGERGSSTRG
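Compound pre-incubated 30 min at room temperature on GloSensor-loaded HEK293 cells stably carrying hNpr1 and the pGS-40F cGMP biosensor. Stimulation uses hNppA at 0.1 nM final; luminescence is taken at baseline and 20 min post-agonist.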
Numbers stand for hits. Unless noted, the call rests on the fitted dose curve; in most records, active means well fitted curve in the direction sought with a large enough effect; inconclusive means small, poorly fitted or top-dose-only effect, or another doubt; inactive means no such curve, though single readings can be large; an effect the other way counts as inactive or inconclusive.

What do the screens show for `COc1cccc(CC(=O)N2CCCCCC2CN2CCC(OC)CC2)c1` (stereo not given)?
NIH3T3 tox: inactive; HEK cytotox: inactive; Luciferase inh: inactive; GPT2 inh: inactive; NPR1 antag: inactive

Results for COc1cc2c(cc1OCC1CC1)NC(=O)C21CCN(Cc2ccccc2O)CC1 ?
NIH3T3 tox: 40µM; HEK cytotox: inconclusive; Luciferase inh: inactive; GPT2 inh: inactive; NPR1 antag: inactive

How did COc1ccc(C(=O)NC[C@H]2C[C@@H]3CCN2C[C@@H]3c2cc(-c3ccc(F)cc3)nn2C)cc1 do in these assays?
NIH3T3 tox: inconclusive; HEK cytotox: inconclusive; Luciferase inh: inactive; GPT2 inh: inactive; NPR1 antag: inactive

What do the screens show for `COc1cc2c(cc1OCC1CC1)NC(=O)C21CCN(c2ncc(C(C)C)cn2)CC1`?
NIH3T3 tox: 79µM; HEK cytotox: 100µM; Luciferase inh: inactive; GPT2 inh: inconclusive; NPR1 antag: inactive

Results for CSc1cccc(NC(=O)NC[C@H]2C[C@@H]3CCN2C[C@@H]3CN(C)CCc2ccccn2)c1 ?
NIH3T3 tox: 79µM; HEK cytotox: inconclusive; Luciferase inh: inactive; GPT2 inh: inactive; NPR1 antag: inactive

How did FC(F)(F)CN1C2CCC1CN(c1nnc(Cl)c3ccccc13)C2 do in these assays?
NIH3T3 tox: inconclusive; HEK cytotox: 79µM; GPT2 inh: inactive

Results for Cc1ccc(C(=O)NC[C@H]2C[C@@H]3CCN2C[C@@H]3c2cc(-c3cccs3)nc(C)n2)cc1 ?
NIH3T3 tox: 28µM; HEK cytotox: inconclusive; Luciferase inh: inactive; GPT2 inh: inactive; NPR1 antag: inactive

What do the screens show for `O=C(Nc1ccc2n(c1=O)C[C@H]1C[C@@H]2CN(C(=O)COc2ccccc2)C1)c1cccs1`?
NIH3T3 tox: inconclusive; HEK cytotox: inconclusive; Luciferase inh: inactive; GPT2 inh: inactive; NPR1 antag: inactive

What do the screens show for `COc1cc2c(cc1CCc1ccccc1)N(C(=O)CC(C)C)CC21CCN(C(C)=O)CC1`?
NIH3T3 tox: inconclusive; HEK cytotox: inconclusive; Luciferase inh: inactive; GPT2 inh: inactive; NPR1 antag: inactive

Results for COc1cc2c(cc1OCc1ccccc1)N(C(=O)c1cnn(C)c1)CC21CCN(C)CC1 ?
NIH3T3 tox: inconclusive; HEK cytotox: inconclusive; Luciferase inh: inactive; GPT2 inh: inactive; NPR1 antag: inactive

What do the screens show for `COc1cc2c(cc1OCc1ccncc1)NC(=O)C21CCN(Cc2cccc(O)c2)CC1`?
NIH3T3 tox: inconclusive; HEK cytotox: inconclusive; Luciferase inh: inactive; GPT2 inh: inactive; NPR1 antag: inactive

What do the screens show for `CCCN(CCC)CCc1ccc(OC)c(OCCc2ccccc2)c1`?
GPT2 inh: inactive

How did COc1ccc(C(=O)NC[C@H]2C[C@@H]3CCN2C[C@@H]3c2cc(-c3ccc(N(C)C)cc3)nc(C)n2)cc1 do in these assays?
NIH3T3 tox: 40µM; HEK cytotox: 25µM; Luciferase inh: inactive; GPT2 inh: inactive; NPR1 antag: inactive

What do the screens show for `Cc1ccccc1-c1ccc2n(c1=O)C[C@H]1C[C@@H]2CN(C(=O)c2cnccn2)C1`?
NIH3T3 tox: inactive; HEK cytotox: 89µM; Luciferase inh: inactive; GPT2 inh: inactive; NPR1 antag: inactive

Results for O=C(c1cccc(Cl)c1)N1CCC(C(=O)O)(c2ccccc2)CC1 ?
NIH3T3 tox: inactive; HEK cytotox: inactive; GPT2 inh: inactive

What do the screens show for `Cc1nc(-c2ccccc2Br)cc([C@H]2CN3CC[C@H]2C[C@@H]3CNC(=O)NC2CCCCC2)n1`?
NIH3T3 tox: inconclusive; HEK cytotox: inconclusive; Luciferase inh: inactive; GPT2 inh: inactive; NPR1 antag: inactive

What do the screens show for `CCOC(=O)[C@H]1CN(C(=O)c2ccc(Cl)cc2)[C@]2(C)C(=O)N(CC3CC3)c3ccccc3[C@H]12`?
NIH3T3 tox: inconclusive; HEK cytotox: inconclusive; GPT2 inh: inactive

Results for COc1ccc(NC(=O)NC[C@H]2C[C@@H]3CCN2C[C@@H]3c2cc(-c3ccc(OC)c(OC)c3)nn2C)cc1 ?
NIH3T3 tox: inconclusive; HEK cytotox: inconclusive; Luciferase inh: inactive; GPT2 inh: inactive; NPR1 antag: inactive

What do the screens show for `O=C(NCc1ccc(F)cc1)[C@H]1CN2CCC1C[C@@H]2Cn1cc(CO)nn1` (stereo not given in full)?
NIH3T3 tox: inactive; HEK cytotox: inactive; Luciferase inh: inactive; GPT2 inh: inactive; NPR1 antag: inactive

How did COc1ccc(-c2cc([C@H]3CN4CC[C@H]3C[C@@H]4CNC(=O)c3ccc(C(C)(C)C)cc3)n(C)n2)cc1OC do in these assays?
NIH3T3 tox: inconclusive; HEK cytotox: 20µM; Luciferase inh: inactive; GPT2 inh: inactive; NPR1 antag: inactive

Results for Cc1nc(-c2ccccc2)cc([C@H]2CN3CC[C@H]2C[C@@H]3CNC(=O)C2CC2)n1 ?
NIH3T3 tox: inactive; HEK cytotox: inactive; Luciferase inh: inactive; GPT2 inh: inconclusive; NPR1 antag: inactive

What do the screens show for `COc1cc2c(cc1Oc1ccccc1)NC(=O)C21CCN(c2ncc(C(C)C)cn2)CC1`?
NIH3T3 tox: inconclusive; HEK cytotox: inconclusive; Luciferase inh: inactive; GPT2 inh: inactive; NPR1 antag: inactive

How did Cc1ccc(C(=O)NC[C@H]2C[C@@H]3CCN2C[C@@H]3c2cc(-c3ccccc3Br)nc(C)n2)cc1 do in these assays?
NIH3T3 tox: inconclusive; HEK cytotox: inconclusive; Luciferase inh: inactive; GPT2 inh: inactive; NPR1 antag: inactive

What do the screens show for `Cc1ccccc1S(=O)(=O)N1[C@H]2CC[C@@H]1c1cnc(-c3ccc(F)cc3)nc1C2`?
NIH3T3 tox: inconclusive; HEK cytotox: 28µM; Luciferase inh: inactive; GPT2 inh: inactive; NPR1 antag: inconclusive

Results for O=[N+]([O-])c1ccc(Cl)nc1N1CC2CCC(C1)N2CC(F)(F)F ?
NIH3T3 tox: inconclusive; HEK cytotox: 40µM; GPT2 inh: inconclusive

How did C=C[C@H]1CN2CC[C@H]1C[C@@H]2CNC(=O)Nc1ccc(C(C)(C)C)cc1 do in these assays?
NIH3T3 tox: 35µM; HEK cytotox: 32µM; Luciferase inh: inactive; GPT2 inh: inactive; NPR1 antag: inactive
